SENP8 block-1: human SENP8 protease inhibitors, primary screen, biochemical, fluorescence, Nedd8 protein substrate, uHTS; Sentrin-specific protease 8 (Homo sapiens), Q96LD8; recombinant SENP8; inhibition, % at 20 µM; 0.64% of 360,000 active; AID 602440, 2012; in the data active = inhibition mostly above about 40%, no sharp cut-off; inactive = mostly below about 27%
Target sequence (Q96LD8 whole entry, looked up): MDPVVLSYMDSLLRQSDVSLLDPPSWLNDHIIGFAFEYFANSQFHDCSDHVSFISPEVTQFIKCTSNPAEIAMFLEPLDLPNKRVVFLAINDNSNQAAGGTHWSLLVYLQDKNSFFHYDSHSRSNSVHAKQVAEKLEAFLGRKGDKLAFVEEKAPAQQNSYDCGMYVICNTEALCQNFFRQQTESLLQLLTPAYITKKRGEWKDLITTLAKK
SENP7 block: SENP7 protease inhibitors, primary screen, biochemical, luminescence, uHTS | Sentrin-specific protease 7 (Homo sapiens), Q9BQF6 | recombinant SENP7, Z-RLRGG-aminoluciferin luminescence, 40 min | inhibition, % at 5 µM | 1.5% of 330,000 active;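 active = inhibition above about 50% at the single test dose, limit read from the data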;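 note: plate controls were DMSO with enzyme for no effect and no enzyme buffer wells for full effect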
LGR2 antag: inhibitors of bursicon-induced LGR2 CRE-luciferase signal, primary screen, cell-based, HEK293, CRE-luciferase reporter, bursicon stimulation. inhibition, % at 9.99 µM. Drosophila bursicon receptor LGR2 (rickets). bursicon-stimulated, 4 h. 0.35% of 380,000 active;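 active = drop in luminescence signal, shown as inhibition above about 50% in the replicate tests, limit read from the data, passing the limit was not always enough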;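 note: agonist challenge used bursicon conditioned medium at about half maximal strength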
SENP6 inh: SENP6 protease inhibitors, primary screen, biochemical, luminescence, uHTS; Sentrin-specific protease 6 (Homo sapiens), Q9GZR1; Recombinant SENP6 catalytic domain, aminoluciferin luminescence; inhibition, % at 10 µM; 1.8% of 330,000 active;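 active = inhibition above about 50% at the single tested dose, limit read from the data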;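 note: plate controls were DMSO wells with enzyme for no effect and DMSO wells lacking enzyme for full effect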
HSP90 inh: HSP90 inhibitors, primary screen, cell lysate, luminescence | Rabbit reticulocyte lysate, luciferase refolding luminescence, 3 h | AID 1789, 2009 | inhibition, % at 5.6 µM | Heat shock protein HSP 90 (rabbit reticulocyte lysate; luciferase refolding) | 0.91% of 290,000 active;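 active = inhibition above the screen-wide mean plus 3 SD, computed separately per campaign, cut at about 16% in these data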;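 note: 0% = DMSO wells and 100% = 60 µM geldanamycin wells; inhibitors lower the luminescence because luciferase stays unfolded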
SENP8 block-2: SENP8 protease inhibitors, primary screen, biochemical, luminescence; 1.2% of 330,000 active; inhibition, % at 10 µM; purified SENP8, Z-RLRGG-aminoluciferin cleavage; Sentrin-specific protease 8 (Homo sapiens), Q96LD8; in the data active = inhibition above about 50%
SENP8 conf: SENP8 protease inhibitors, retest, confirmation, biochemical, luminescence, single concentration; inhibition, % at 12.5 µM; shares compounds with SENP7 block; 40% of 6,200 active; Recombinant SENP8, Z-RLRGG-aminoluciferin luminescence, 60 min;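 active = mean inhibition across replicates above about 50%, limit read from the data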
SENP6 conf: SENP6 protease inhibitors, confirmation, biochemical, luminescence, single concentration. inhibition, % at 12.5 µM. 58% of 6,200 active. recombinant SENP6, Z-RLRGG-aminoluciferin luminescence. shares compounds with SENP7 block. AID 488915, 2010
SENP7 conf: SENP7 protease inhibitors, retest, confirmation, biochemical, luminescence, single concentration | 69% of 6,200 active | shares compounds with SENP7 block | inhibition, % at 12.5 µM | recombinant SENP7, Z-RLRGG-aminoluciferin luminescence, 40 min
Casp3 select: caspase-3 protease inhibitors, confirmation, selectivity assay for SENP inhibitor project, biochemical, single concentration | shares compounds with SENP7 block | purified caspase-3, Z-DEVD-aminoluciferin luminescence, 60 min | inhibition, % at 12.5 µM | 60% of 6,200 active | AID 488918, 2010;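 active = mean inhibition above about 50%, limit read from the data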;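 note: plate controls were enzyme with DMSO for no effect and wells without caspase-3 for full effect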
Target sequence (P42574 28-227 limits assumed): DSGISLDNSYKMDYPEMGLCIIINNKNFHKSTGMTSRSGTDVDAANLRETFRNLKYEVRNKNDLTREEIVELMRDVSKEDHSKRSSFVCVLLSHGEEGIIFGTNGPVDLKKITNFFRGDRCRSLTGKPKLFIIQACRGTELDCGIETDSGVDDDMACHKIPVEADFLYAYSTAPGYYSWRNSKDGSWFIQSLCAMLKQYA
SENP luc ctr: interferes with luciferase luminescence in SENP counter-screen | inhibition, % at 12.5 µM | shares compounds with SENP7 block | 39% of 6,200 active | Pre-incubated SENP8/Z-RLRGG-aminoluciferin, luciferase luminescence interference;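 active = mean inhibition above about 50% when retested at one dose, limit read from the data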;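 note: plate controls were DMSO wells with completed reaction for no effect and substrate without enzyme for full effect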
The depositor's hits bear a star; nt = no result shown. Compounds with a hit are over-represented: about 2.3% of the library has one in this group of screens.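 Rule for the calls, unless noted: active = mean inhibition above about 50% in the one-dose retest (limit read from the data); inactive = the rest.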

SMILES | SENP8 block-1 | SENP7 block | LGR2 antag | SENP6 inh | HSP90 inh | SENP8 block-2 | SENP8 conf | SENP6 conf | SENP7 conf | Casp3 select | SENP luc ctr
C[C@H](CO)N1C[C@H](C)[C@@H](CN(C)Cc2ccccn2)Oc2cc(C3=CCCC3)ccc2S1(=O)=O | nt | nt | -15.9 | nt | nt | nt | nt | nt | nt | nt | nt
COc1cccc(/C=N/NC(=O)c2cccs2)c1 | 1.4 | 61.9* | -64.7 | 55.1* | 5.0 | 34.4 | 53.5* | 50.2* | 84.2* | 70.8* | 64.2*
O=C(CSc1ccccn1)N/N=C/c1ccccc1[N+](=O)[O-] | 5.6 | 0.0 | -9.5 | -15.1 | 1.2 | -13.4 | nt | nt | nt | nt | nt
CCCNC(=O)C[C@H]1CC[C@@H]2[C@H](COC[C@H](O)CN2Cc2ccc(Cl)c(Cl)c2)O1 | nt | nt | -6.1 | nt | nt | nt | nt | nt | nt | nt | nt
COc1cc(C=C2CN(C)C(=O)C2=O)ccc1O | 20.3 | nt | 4.3 | nt | nt | nt | nt | nt | nt | nt | nt
CCCc1cn(CC[C@H]2CC[C@H](NC(=O)C3CCC3)[C@H](CO)O2)nn1 | nt | nt | -4.2 | nt | nt | nt | nt | nt | nt | nt | nt
COc1cccc(NC(=O)N2[C@@H]3CNC[C@H]2C3c2ccc(-c3cccc(C(=O)N(C)C)c3)cc2)c1 (stereo partly drawn) | nt | nt | -26.5 | nt | nt | nt | nt | nt | nt | nt | nt
O=C(NC(NC1CCS(=O)(=O)C1)C(=O)c1cccs1)c1ccccc1 (stereo not drawn) | nt | 4.2 | nt | -33.4 | -0.3 | -3.4 | nt | nt | nt | nt | nt
Cc1cccc(/C=C/C(=O)c2ccc(NC3=NCCCS3)cc2)c1 | 8.3 | 88.0* | -43.6 | 92.9* | 0.0 | 70.9* | 81.0* | 67.6* | 11.7 | 41.6 | 89.7*
C/C=C/c1ccc([C@@H]2[C@@H](CO)N(C(=O)CN(C)C)C23CN(C(=O)C2CCCCC2)C3)cc1 | nt | nt | 9.1 | nt | nt | nt | nt | nt | nt | nt | nt
CC(=NOC(=O)C1CCCCC1)c1nccs1 | 9.0 | nt | -2.6 | nt | nt | nt | nt | nt | nt | nt | nt
COc1cccc(/C=N/Nc2snc(SC)c2C#N)c1 | -204.9 | 0.3 | -41.9 | 36.8 | -4.4 | 5.4 | nt | nt | nt | nt | nt
COc1ccc(C(=O)c2cc3ccc(O)cc3oc2=O)cc1 | -275.4 | 96.7* | -6.5 | 99.6* | 1.0 | 95.5* | 96.3* | 96.9* | 102.5* | 98.4* | 94.9*
CC(C)C#Cc1ccc([C@@H]2[C@@H](CO)N3C(=O)CN(C(=O)Cc4ccccc4)C[C@H]23)cc1 | nt | nt | -18.6 | nt | nt | nt | nt | nt | nt | nt | nt
CSc1ccccc1NC(=O)Nc1cccc(Cl)c1 | 2.6 | 80.1* | -43.7 | 82.9* | 1.0 | 67.0* | 83.3* | 79.6* | 95.4* | 53.0* | 73.4*
COc1cc(OC)cc(C(=O)Nc2ccc(NC(=O)c3ccco3)c(C)c2)c1 | 2.6 | 96.0* | -46.9 | 97.9* | -0.2 | 93.6* | 4.5 | 95.3* | 100.8* | 95.9* | 85.9*
Cc1ccnc(NC(=O)c2cc3ccccc3oc2=O)c1 | 9.3 | 95.1* | -18.7 | 72.2* | 0.3 | 82.3* | 24.1 | 30.3 | 22.2 | 55.2* | 1.4
CCOC(=O)c1ccc(Nc2nc(N)c3cc(OC)c(OC)cc3n2)cc1 | -285.7 | 97.1* | nt | 76.2* | -2.6 | 73.0* | 66.2* | 77.7* | 94.6* | 58.0* | 64.5*

Screening results deposited in PubChem by several laboratories.
